# Most compounds without a hit are left out; they make up all but 9.2% or so of the library.
# NPC1 promoter act: activators of NPC1 promoter | Huh7 NPC1 promoter luciferase reporter, 24 h | 320,000 compounds, 2.4% hits | AID 485313 | Potency, µM (series often up to 9.22 µM), for inactives: at the highest dose activation, hits mostly activators; further: % of control where 0% means no effect; nearly all actives have a fitted effect of over 60% in size
#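 Luciferase expression driven by the NPC1 promoter was measured in stably transfected Huh7 cells after a 24 h compound incubation, using a luciferase reagent and a luminescence read.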
# Rab9 prom act: activates the Rab9 promoter. Potency, µM (top dose mostly 9.22 µM), for inactives: at the top dose activation, negative = inhibition, most hits filed as activators. Huh7 Rab9 promoter-luciferase reporter, luminescence, 24 h. 320,000 compounds, 2.8% hits; further: % of control where 0% means no effect; nearly all actives have a fitted effect of over 60% in size
#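 Cells were plated at 1500 per well in reduced-serum medium with 10% FBS and left 2 h. Compound in DMSO was then added for 24 h at 37 °C. Reporter signal was read by luminescence after 10 min with luciferase detection reagent.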
# ELG1 genotox: inducers of genotoxicity in HEK293T ELG1-luciferase cells. Potency, µM (doses to about 46 µM), for inactives: at the top dose activity change, positive = activation, hits mostly activators. AID 504466. HEK293T ELG1-luciferase reporter, luminescence, 16 h. 330,000 compounds, 1.3% hits; further: % of control where 0% means no effect; nearly all actives have a fitted effect of over 60% in size
#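 Cells (2,000/well) expressing the ELG1-luciferase fusion are dosed by pin tool and kept 16 hr at 37 °C, 5% CO2. Signal comes from ONE-Glo luciferase reagent after 30 min at room temperature.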
# SMN2 splice enh: SMN2 splice variant enhancement; HEK293 SMN2-luciferase splicing reporter, luminescence, 30-36 h; Potency, µM (doses to about 46.1 µM), inactives show top-dose activity change, positive = activation, actives largely listed as activators; 210,000 compounds, 2.8% hits; AID 1458; further: % of control where 0% means no effect; nearly all actives have a fitted effect of over 55% in size
#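 HEK293 cells carry an SMN2 […]–luciferase reporter in which exon 7 inclusion puts luciferase in frame. Cells were plated 10-12 h before compound addition, then incubated 30-36 h at 37C. ONE-Glo luminescence was read; sodium butyrate at 4.5 mM final served as control.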
# FLuc counter: inhibits or activates purified firefly luciferase, miR-21 counter-screen | P08659 | purified FLuc, Km substrates, luminescence inhibition | Potency, µM (series often up to 57.5 µM), for inactives: at the top dose activity change, negative = inhibition, most hits filed as inhibitors | 360,000 compounds, 6.9% hits;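 further: plate controls were vehicle for no effect and reference inhibitor for full effect; nearly all actives have a fitted effect of over 55% in size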
# Target sequence (P08659 whole entry, looked up): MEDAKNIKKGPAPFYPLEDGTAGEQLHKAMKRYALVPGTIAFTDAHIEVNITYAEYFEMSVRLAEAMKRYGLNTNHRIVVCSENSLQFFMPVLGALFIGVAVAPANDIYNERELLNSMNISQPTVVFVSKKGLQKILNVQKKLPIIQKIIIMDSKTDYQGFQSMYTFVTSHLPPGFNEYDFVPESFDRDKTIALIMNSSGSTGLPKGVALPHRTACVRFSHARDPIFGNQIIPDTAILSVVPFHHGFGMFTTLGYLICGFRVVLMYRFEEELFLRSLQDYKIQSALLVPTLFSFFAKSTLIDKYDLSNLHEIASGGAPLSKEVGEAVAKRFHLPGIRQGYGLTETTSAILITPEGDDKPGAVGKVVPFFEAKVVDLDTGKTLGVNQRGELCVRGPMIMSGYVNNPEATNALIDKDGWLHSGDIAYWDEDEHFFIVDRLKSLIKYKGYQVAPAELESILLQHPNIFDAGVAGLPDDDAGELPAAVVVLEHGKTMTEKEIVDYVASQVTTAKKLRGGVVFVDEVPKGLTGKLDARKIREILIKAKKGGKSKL
#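 Biochemical qHTS of compounds, final roughly 60 µM downward over six points, against 10 nM purified firefly luciferase using Km concentrations of substrates (10 uM D-luciferin, 10 uM ATP) in Tris acetate pH 7.5 buffer; luminescence output.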
# ELG1 repair inh: ELG1-dependent DNA repair inhibition; HEK293T ELG1-luciferase reporter, luminescence, 16 h; DNA damage induced by 5-fluorouridine; Potency, µM (highest dose often 46.1 µM), inactives show at the highest dose activity change, negative = inhibition, actives largely listed as inhibitors; 330,000 compounds, 2.3% hits; AID 504467; further: on the % scale 0 is the no-effect control and ±100 the full control effect; nearly all actives have a fitted effect of over 55% in size
#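 Cells (2,000 per well) received 5-fluorouridine plus test compound or DMSO and were incubated 16 hr at 37 °C, 5% CO2. Luciferase activity was read by luminescence 30 min after ONE-Glo addition; signal suppression marked inhibition of damage-induced ELG1 function.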
# * = called active by the depositor; u = inconclusive; x = no result given; [ ] = dose if it differs, or a comment. The call rests on the fitted dose curve; in most records, active means well fitted curve in the direction sought with a large enough effect; inconclusive means small, poorly fitted or top-dose-only effect, or another doubt; inactive means no such curve, though single readings can be large; an effect the other way counts as inactive or inconclusive. Potency means the concentration at half of the fitted maximal effect.
SMILES,NPC1 promoter act,Rab9 prom act,ELG1 genotox,SMN2 splice enh,FLuc counter,ELG1 repair inh
COC(=O)COc1ccc2cc(-c3ccccc3)c(=O)oc2c1,0%,-6%,-1%[9.26 µM],x,12µM*,9%
COc1ccccc1C(=O)Nc1nnc(-c2ccc(F)cc2)s1,3.2µM*,4.5µM*,14%,x,4.8µM*,u
CC(C)Cn1cc(NC(=O)NCc2ccc(Cl)cc2)c2ccccc2c1=O,x,x,x,x,6%,x
CN(C)c1ccc(C(=S)NCc2ccco2)cc1,u,0.45µM*,0.46µM*,-15%,13µM*,u
CN(C)c1ccc(NC(=O)CN2CCN(CC(=O)Nc3ccc(Br)cc3)CC2)cc1,x,x,x,x,-15%,x
COc1ccc(-c2cc(C(=O)Nc3cccnc3)c3ccccc3n2)cc1OC,0%,0%,-18%,x,11µM*,u
Cc1cccc(NC(=O)c2ccc(OC3CSC3)cc2)c1,2.5µM*,4µM*,10µM*,18µM*,1.9µM*,u
O=C(CNCC1CCCO1)Nc1ccc([N+](=O)[O-])cc1C(=O)Nc1ccccc1F (stereo not given),0%,-1%,-15%,17%,1%,u
CCOC(=O)Cn1c(=O)oc2cc(S(=O)(=O)Nc3cc(OC)cc(OC)c3)ccc21,x,x,x,0%,-8%,x
O=[N+]([O-])c1cccc(-c2ccc(SCc3ccccn3)nn2)c1,u,4µM*,u,u,27µM*,u
Cc1c(CCNC(=O)c2ccc(C(C)(C)C)cc2)sc2nc(-c3ccc(F)cc3)nn12,x,x,x,x,-3%,x
Cc1c(CCNC(=O)Cc2ccccc2)sc2nc(-c3ccc(F)cc3)nn12,x,x,x,x,-14%,x
Cc1ccc(C(=O)CSc2nc3ccccc3o2)cc1,22%,u,20%,-29%,13µM*,u
COc1ccc(/C=N/NC(=O)c2ccco2)cc1OCc1ccccc1,0%,-4%,-1%,x,-12%,-13%
COc1cc(C(=O)N2CCN(c3ncnc4sc(C)c(C)c34)CC2)cc(OC)c1OC,-12%,-24%,-15%,x,-6%,6.5µM*
Cc1cccc(OCC(=O)N(Cc2ccc(C(C)(C)C)cc2)Cc2ccco2)c1,x,x,x,-8%,3%,x
CC(C)(C)NC(=O)Nc1ccccc1C(N)=O,-1%,-1%,-2%,-5%,1%,9%
CN(C)C/C=C/C(O)(c1ccccc1)c1ccccc1,-1%,-5%,-2%,x,0%,u
Nc1n[nH]c(=S)n1/N=C1/C(=O)Nc2ccccc21,0%,-2%,0%,6%,15µM*,-19%
C=CCc1ccccc1OCCn1c(C2CC(=O)N(Cc3ccc(F)cc3)C2)nc2ccccc21 (stereo not given),x,x,x,x,-2%,x
CCCOC(=O)CSc1nnc(-c2ccc(Cl)cc2Cl)o1,2%,-1%,1%,-4%,15µM*,0%
C=Cc1c(C)/c2[n-]/c1=C\c1[n-]c(c(CC)c1C)/C=c1\[n-]c3c(c1C)C(=O)C(C(=O)[O-])C=3c1[n-]c(c(C)c1CCC(=O)[O-])\C=2.[Cu].[Na+].[Na+] (stereo not given),x,x,x,-17%,x,x
CC(=O)Nc1sc(N/N=C/c2ccccc2)nc1-c1ccc(C)cc1,-1%,-2%,4%,x,8.5µM*,u
Fc1ccc(Nc2c(-c3c[nH]c4ccccc34)nc3ccccn23)cc1,x,x,x,u,-7%,x
Cc1cccc(Nc2n[nH]c(C)c2[N+](=O)[O-])c1,2.5µM*,3.2µM*,5.8µM*,u,15µM*,u
Cc1ccc2nc(-c3c[nH]c4ccccc34)c(Nc3ccccc3)n2c1,x,x,x,11µM*,-11%,x
COc1ccc(Cl)cc1NC(=O)COC(=O)C1CC(=O)N(Cc2ccccc2)C1 (stereo not given),x,x,2%,x,x,6%

# High-throughput results from PubChem BioAssay.
